Only some compounds are listed: those with a hit (about 2.2% of all), similar ones and a draw of the others.
aSyn UTR inh – MLPCN primary screen, SNCA 5' untranslated region; AID 1813; hit rate 0.82% among 300,000; alpha-synuclein 5'UTR reporter, inhibitor activity; inhibition, % (tested at 7.5 µM); in the data active = inhibition above about 60%;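 also: H4 neuroglioblastoma cells stably carrying SNCA 5'UTR luciferase fusion; 0% = DMSO wells and 100% = positive control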
Ba/F3 V617F tox – lowers viability of Ba/F3 cells expressing EpoR and JAK2V617F; inhibition, % at 5.6 µM; ATP luminescence; hit rate 1.1% among 220,000; AID 1446;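 active = inhibition above the campaign mean plus 3 SD over all tested compounds, cut at about 24% in these data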;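 also: cytokine-independent growth of Ba/F3 cells driven by EpoR plus mutant JAK2; 0% = DMSO-treated cells and 100% = JAK inhibitor I control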
BaF3 parental – reduces parental Ba/F3 cell viability, JAK2V617F counter-screen; inhibition, % at 5.6 µM; hit rate 1.1% among 220,000; AID 1486; CellTiter-Glo ATP luminescence;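 active = inhibition above a per-campaign cutoff, the mean inhibition of all tested compounds plus 3 SD, cut at about 27% in these data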;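 also: 0% = DMSO wells and 100% = JAK Inhibitor I control wells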
APP 5UTR inh – APP translation inhibition; hit rate 0.82% among 190,000; SH-SY5Y APP 5'UTR-luciferase reporter, luminescence; inhibition, % at 2 µM;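 active = inhibition above a set limit, derived from the sample mean plus 3 SD, cut at about 45% in these data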
IEC-6 tox – IEC-6 cytotoxicity, counter-screen for KLF5 inhibitors | luminescence viability | AID 1825 | hit rate 0.78% among 290,000 | inhibition, % at 5 µM; in the data active = inhibition above about 22%;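 also: 0% = plate median of test compound wells and 100% = cytotoxic reference compound wells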
KLF5 inh – suppresses KLF5 promoter-driven expression | hit rate 0.23% among 290,000 | inhibition, % at 5 µM | DLD-1 KLF5 promoter-luciferase reporter, luminescence;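 active = inhibition above a per-plate limit of that plate's mean compound inhibition plus 3 SD, cut at about 60% in these data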;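 also: 0% = DMSO wells and 100% = LY294002 at 200 µM; higher means less KLF5 promoter-driven luciferase light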
Active calls of the source: *.

Screening COc1cccc(CSc2nc3ccccc3cc2C=O)c1 returned aSyn UTR inh 71.0*, Ba/F3 V617F tox 50.1*, BaF3 parental 35.6*, APP 5UTR inh 89.2*, IEC-6 tox 7.2 and KLF5 inh 30.6.
For CCOc1ccc(CN(C(=O)c2ccccn2)c2ccc(OC)c(Cl)c2)cc1 the results were aSyn UTR inh -55.4, IEC-6 tox 1.2 and KLF5 inh -28.8.
`COc1cc2nc(Nc3ccc(C)c(Cl)c3)nc(N)c2cc1OC` gave aSyn UTR inh 98.5*, IEC-6 tox 2.6 and KLF5 inh -55.1.
Screening O=C(Cn1c(-c2ccccc2)c[n+]2ccsc12)c1ccc(Br)cc1 returned aSyn UTR inh -21.9, Ba/F3 V617F tox 27.2*, BaF3 parental 40.5*, APP 5UTR inh 15.5, IEC-6 tox 0.5 and KLF5 inh -12.7.
Screening COc1ccc(C(=O)CSc2nnc(-c3ccco3)c(-c3ccco3)n2)cc1 returned aSyn UTR inh -35.8, Ba/F3 V617F tox 2.8, BaF3 parental 2.8, APP 5UTR inh 66.6*, IEC-6 tox -23.6 and KLF5 inh -8.3.
Screening O=S(=O)(NCc1ccc(F)cc1)c1ccc(-c2cnc(C3CC3)o2)cc1 returned aSyn UTR inh 2.3, IEC-6 tox 5.0 and KLF5 inh -24.7.
Screening Cc1[nH]c2ccccc2c1C(C[N+](=O)[O-])c1ccco1 (stereo unspecified) returned aSyn UTR inh -0.8, Ba/F3 V617F tox 1.9, BaF3 parental 6.5, APP 5UTR inh 14.2, IEC-6 tox -2.8 and KLF5 inh 3.5.
Screening COc1ccc(NS(=O)(=O)c2cc(NC(=O)Cn3cnc4c3c(=O)n(C)c(=O)n4C)ccc2C)cc1 returned aSyn UTR inh -8.3, Ba/F3 V617F tox 7.3, BaF3 parental 7.4, APP 5UTR inh 4.3, IEC-6 tox -2.8 and KLF5 inh -7.0.
`CN(C(=O)COC(=O)c1nc(Cl)c(Cl)c(Cl)c1Cl)C1CCS(=O)(=O)C1` (stereo unspecified) gave aSyn UTR inh -210.3, Ba/F3 V617F tox -2.2, BaF3 parental 6.8, APP 5UTR inh 58.9*, IEC-6 tox 1.7 and KLF5 inh -24.4.
For O=C(COC(=O)C1CCN(S(=O)(=O)c2cccc3cccnc23)CC1)c1ccccc1 the results were aSyn UTR inh 21.7, Ba/F3 V617F tox 28.6*, BaF3 parental 63.5*, APP 5UTR inh 3.4, IEC-6 tox -3.0 and KLF5 inh -18.1.
For Cc1cnc(CNC(=O)c2ccc3oc(C(C)C)nc3c2)[nH]1 the results were aSyn UTR inh 0.7, IEC-6 tox -8.9 and KLF5 inh -40.2.
`O=C(Cn1nc2n(c1=O)-c1ccccc1SC2)N/N=C/c1cccs1` gave aSyn UTR inh 20.4, Ba/F3 V617F tox 3.0, BaF3 parental -2.0, IEC-6 tox 1.7 and KLF5 inh -8.6.
`Fc1ccccc1/C=N/NC(=S)Nc1ccc(Cl)cc1Cl` gave aSyn UTR inh 47.0, Ba/F3 V617F tox 4.5, BaF3 parental 10.2, APP 5UTR inh 93.8*, IEC-6 tox 3.3 and KLF5 inh 5.8.
Screening COc1ccccc1NS(=O)(=O)c1ccc(N2CCOCC2)c(NC(=O)c2ccco2)c1 returned aSyn UTR inh 12.6, Ba/F3 V617F tox 2.9, BaF3 parental 10.0, APP 5UTR inh -33.5, IEC-6 tox -0.4 and KLF5 inh -24.9.
`Nc1nc2ncc(CNc3ccc(C(=O)N[C@@H](CCC(=O)O)C(=O)O)cc3)nc2c(=O)[nH]1` gave aSyn UTR inh 8.6, IEC-6 tox -1.2 and KLF5 inh -22.4.
Screening COc1cccc(/C=N/NC(=O)c2ccc3nc[nH]c3c2)c1O returned aSyn UTR inh 1.2, Ba/F3 V617F tox -3.5, BaF3 parental 0.5, IEC-6 tox -11.8 and KLF5 inh -39.7.
Screening C[n+]1c2n(c3ccccc31)N=C(c1ccccc1)CS2 returned aSyn UTR inh -47.8, Ba/F3 V617F tox 90.8*, BaF3 parental 68.3*, APP 5UTR inh -2.4, IEC-6 tox 3.8 and KLF5 inh -40.2.
For CC(=O)Nc1ccc(NC(=O)C(=O)c2cn(CC(=O)N3CCCC3)c3ccccc23)cc1 the results were aSyn UTR inh -15.9, IEC-6 tox -0.1 and KLF5 inh -23.1.
`c1ccc(-c2nnc(-c3ccccn3)s2)nc1` gave aSyn UTR inh 78.4*, Ba/F3 V617F tox 4.5, BaF3 parental 9.9, IEC-6 tox -1.5 and KLF5 inh -93.5.
Cc1cc(C(=O)COC(=O)CCc2nc3ccccc3c(=O)[nH]2)c(C)n1CC1CCCO1 (stereo unspecified) was read as aSyn UTR inh -4.3, Ba/F3 V617F tox -1.1, BaF3 parental -7.1, IEC-6 tox -4.1 and KLF5 inh -13.0.
Cn1c(=O)cc(Cl)[nH]c1=O was read as aSyn UTR inh -9.6, Ba/F3 V617F tox 3.8, BaF3 parental 2.3, APP 5UTR inh 9.5, IEC-6 tox 2.8 and KLF5 inh -2.7.
COc1ccc(Cn2c(SCc3ccccc3C)nc3cc(OC)c(OC)cc3c2=N)cc1 was read as aSyn UTR inh 92.9*, Ba/F3 V617F tox -0.9, BaF3 parental 2.3, APP 5UTR inh -5.4, IEC-6 tox 2.8 and KLF5 inh -10.4.
For CCCc1c(CC)c(=N)c2ccccc2n1C the results were aSyn UTR inh 6.0, Ba/F3 V617F tox 70.8*, BaF3 parental 65.0*, APP 5UTR inh -2.5, IEC-6 tox 6.0 and KLF5 inh -8.5.
Screening CC(C)(CO)NCc1cccc(OCc2ccc(Cl)cc2)c1 returned aSyn UTR inh -15.7, Ba/F3 V617F tox 2.6, BaF3 parental 4.4, APP 5UTR inh -12.4, IEC-6 tox -7.6 and KLF5 inh -10.9.
`CCCc1nc(C)cc(N2CCN(c3ccccc3)CC2)n1` gave aSyn UTR inh -15.0, IEC-6 tox 0.2 and KLF5 inh -29.7.
Fc1ccc(NC(=S)N2CCc3ccccc3C2)c(F)c1 was read as aSyn UTR inh -48.9, Ba/F3 V617F tox 14.8, BaF3 parental 39.4*, APP 5UTR inh 7.6, IEC-6 tox 2.3 and KLF5 inh -3.4.
CCOC(=O)C1=C(Cc2ccc(OC)cc2)C(=O)c2ccccc2C1=O was read as Ba/F3 V617F tox 1.0, BaF3 parental 0.0, APP 5UTR inh 72.3*, IEC-6 tox 1.7 and KLF5 inh 14.5.
Cc1nc2ccccc2c(=O)n1/N=C/c1c(O)ccc2oc3c(c12)CCCC3 was read as aSyn UTR inh 85.7*, Ba/F3 V617F tox -2.7, BaF3 parental 0.9, APP 5UTR inh 5.6, IEC-6 tox 0.0 and KLF5 inh -32.0.
CCOc1ccc(OCc2cccc(C(=O)N3CCOCC3)c2)cc1 was read as aSyn UTR inh 102.2*, Ba/F3 V617F tox 1.9, BaF3 parental 5.2, APP 5UTR inh 47.8*, IEC-6 tox -4.7 and KLF5 inh 34.8.
O=C(c1cccnc1)N1CCC(Oc2ccc(C(=O)N3CCCC(O)C3)cc2)CC1 (stereo unspecified) was read as aSyn UTR inh -9.9, Ba/F3 V617F tox -3.6, BaF3 parental 0.2, APP 5UTR inh 27.5, IEC-6 tox 7.7 and KLF5 inh -23.6.
